# Paper PMC4336329 (PLoS ONE, 2015)
# Out of some 310,000 compounds screened, about 14,000 (4.5%) showed an effect of 50% or more. The effect is printed as a negative number. Shown is part of a subset that was picked to be rich in strong results.
# Target: human ether-à-go-go-related gene (hERG) potassium channel (human, UniProt Q12809)
# Assay: primary screen, population patch clamp on CHO cells stably expressing hERG; higher = less effect of the substance
# 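Note: peak tail current of the secondary pulse compared with the same well before compound.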
# human ether-à-go-go-related gene (hERG) potassium channel, sequence (Q12809 whole entry, looked up): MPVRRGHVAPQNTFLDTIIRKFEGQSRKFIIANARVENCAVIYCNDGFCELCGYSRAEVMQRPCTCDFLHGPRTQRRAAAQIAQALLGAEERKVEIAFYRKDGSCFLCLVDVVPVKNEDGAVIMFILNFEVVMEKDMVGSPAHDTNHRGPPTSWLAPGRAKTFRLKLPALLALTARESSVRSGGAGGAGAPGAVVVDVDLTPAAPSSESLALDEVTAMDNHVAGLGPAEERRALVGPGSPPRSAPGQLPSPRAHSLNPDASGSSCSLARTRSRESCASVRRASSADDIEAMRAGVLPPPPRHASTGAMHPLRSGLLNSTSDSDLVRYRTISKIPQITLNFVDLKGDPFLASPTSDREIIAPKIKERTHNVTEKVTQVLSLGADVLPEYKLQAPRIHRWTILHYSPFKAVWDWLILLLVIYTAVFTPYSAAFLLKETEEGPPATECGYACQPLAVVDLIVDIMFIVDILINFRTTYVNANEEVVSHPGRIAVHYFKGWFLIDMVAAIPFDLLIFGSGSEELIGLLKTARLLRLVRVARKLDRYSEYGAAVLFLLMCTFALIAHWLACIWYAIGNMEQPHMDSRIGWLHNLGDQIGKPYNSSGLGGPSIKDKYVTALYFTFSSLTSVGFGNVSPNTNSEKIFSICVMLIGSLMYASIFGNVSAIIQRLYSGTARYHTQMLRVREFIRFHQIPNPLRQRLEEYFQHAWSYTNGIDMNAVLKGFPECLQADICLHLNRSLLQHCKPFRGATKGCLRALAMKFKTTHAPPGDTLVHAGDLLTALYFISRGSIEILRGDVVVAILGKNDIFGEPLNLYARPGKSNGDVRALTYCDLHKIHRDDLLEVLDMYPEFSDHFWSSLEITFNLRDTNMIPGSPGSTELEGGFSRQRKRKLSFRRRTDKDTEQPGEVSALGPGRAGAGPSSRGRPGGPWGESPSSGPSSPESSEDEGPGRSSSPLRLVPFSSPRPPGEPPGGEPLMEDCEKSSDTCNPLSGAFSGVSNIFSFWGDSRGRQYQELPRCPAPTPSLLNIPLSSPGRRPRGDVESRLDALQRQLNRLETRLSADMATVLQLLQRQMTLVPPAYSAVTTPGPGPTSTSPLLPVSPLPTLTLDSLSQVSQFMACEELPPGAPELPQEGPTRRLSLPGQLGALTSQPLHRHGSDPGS
row,SMILES,"hERG current change (%, negative = inhibition) at 10uM [%]"
1,CC(C)O.CCc1nnc(NS(=O)(=O)c2ccc(NC(=O)C(c3ccccc3)c3ccccc3)cc2)s1,2.36
2,COc1ccc(C)c2sc(N(CCN(C)C)C(=O)c3ccc4ccccc4c3)nc12.Cl,-20.7
3,CCOC(=O)C1(CC2CCCCO2)CCN(S(=O)(=O)c2ccc(C)s2)CC1 (stereo not drawn),9.12
4,Cc1ccccc1-n1c(-c2ccc([N+](=O)[O-])cc2)nc2ccccc2c1=O,-0.532
5,O=C1NC(=O)C(CCc2ccncc2)(CCc2ccncc2)C(=O)N1CCc1ccccc1,-71.7
6,Cc1ccc(C(=O)N2CCN(S(=O)(=O)c3ccc(C)cc3)CC2)cc1,-20.1
7,CCC(C)(C)n1nnnc1C(c1cc2ccc(OC)cc2[nH]c1=O)N1CCCCC1 (stereo not drawn),-26.3
8,O=C(COC(=O)C1CCN(S(=O)(=O)c2cccc3cccnc23)CC1)c1ccccc1,7.23
9,CCCCCC1CC(CC(=O)Nc2ccc([N+](=O)[O-])cc2)C(=O)O1 (stereo not drawn),-50
10,Cc1cc(Nc2cccc(C(F)(F)F)c2)n2nc(C)nc2n1,-51.8
11,O=C(NCc1ccccc1)N1CCN(c2ccccc2F)CC1,1.22
12,CC(C)Cc1nnc(NC(=O)c2ccc(N3CCCC3=O)cc2)s1,2.3
13,Cc1ccccc1C(N)c1ccncc1.Cl (stereo not drawn),2.52
14,COc1cc(OC)nc(Oc2ccccc2C(=O)Oc2cccc(C)c2)n1,7.95
15,CC1CC(C)CN(C(=O)CNS(=O)(=O)c2ccc(Br)s2)C1 (stereo not drawn),-1.92
16,O=C(CSc1nnc(-c2ccccc2Br)o1)N1CCN(C(=O)c2ccco2)CC1,-40.9
17,Cc1cc(C)nc(Nc2cccc(Cl)c2)n1.Cl,21.8
18,O=C(CCc1ccccc1)OCCOC(=O)CCc1ccccc1,22.1
19,CN1CCN(CCOc2ccc(Cc3ccccc3)cc2)CC1.Cl,-23.4
20,CCCCCNC(=O)Cc1ccc(S(=O)(=O)N2CCOCC2)s1,-5.94
21,COc1cccc(N2C(=O)Nc3ccc(Br)cc3C2(O)C(=O)NCCCN(C)C)c1 (stereo not drawn),19.3

row,SMILES,"hERG current change (%, negative = inhibition) at 10uM [%]"
1,CCCN1CCN(CCCNC(=O)Cn2nc(-c3ccc(C)cc3)ccc2=O)CC1,-24.6
2,COC(=O)C1NN=C(C(=O)c2ccc(Br)cc2)C1c1cccc(Br)c1 (stereo not drawn),2.42
3,CC(C)(C)OC(=O)NCCCCCc1nnc(SCC(=O)Nc2cccc(Cl)c2)o1,-50.7
4,Cc1oc(-c2ccc(Cl)cc2)nc1CN1CCC(C(=O)NCc2cccs2)CC1,-61.5
5,C=CCn1c(O)c(C=NCCCOc2ccc(CC)cc2)c(=O)[nH]c1=S,21.8
6,CCOc1ccc2oc(C(=O)NC(C)(C)CC)c(C)c2c1,-3
7,CC1CC(C)(C)CC(=O)C1C(=O)c1ccccc1 (stereo not drawn),16.4
8,COc1ccc(C)c2sc(N(CCCN(C)C)C(=O)c3ccc4c(c3)OCCO4)nc12.Cl,-75.6
9,Cn1c(O)c(C=Nc2ccccc2-c2ccccc2)c(=O)n(C)c1=O,4.4
10,COc1ccc(NC(=O)c2ccc3ncsc3c2)c2ccccc12,4.56
11,O=C(NCC(=O)N1CCN(c2ccc(C(F)(F)F)cn2)CC1)c1ccc(Br)o1,-71.8
12,O=C(Cn1ncc2c(=O)oc3ccccc3c21)NCCc1ccsc1,-54.2
13,CC[n+]1c(/C=C(/C)SC)sc2ccccc21.COS(=O)(=O)[O-],5.99
14,Cc1c(CCOC(=O)c2ccc([N+](=O)[O-])cc2)sc[n+]1CC(=O)c1ccccc1.[Br-],-63.7
15,CCOC(=O)N1CCN(c2ncc(C(F)(F)F)cc2Cl)CC1,21.4
16,COc1cccc(NC(=O)CCNS(=O)(=O)c2ccc(Br)s2)c1,-32.6
17,CN(C)c1ccc(-c2sc(Nc3ccccc3)n[n+]2-c2ccc(F)cc2)cc1.[Cl-],-73.1
18,COC(=O)c1sc2nc3c(c(-c4cccs4)c2c1N)CCCC3,9.57
19,COc1ccc(N(CC(=O)Nc2ccc(C(N)=O)cc2)S(=O)(=O)c2ccc(C)c([N+](=O)[O-])c2)cc1,24
20,CC(C)C(=O)N1CCN(c2nc(-c3ccc(Cl)cc3)cs2)CC1,-82.5
21,CCC1CCCCN1CCCNC(=O)c1ccc(CS(=O)(=O)c2ccccc2C)o1 (stereo not drawn),-26.5

row,SMILES,"hERG current change (%, negative = inhibition) at 10uM [%]"
1,CCOc1ccc(S(=O)(=O)NCCC(=O)NC2CCN(Cc3ccccc3)CC2)cc1,-21.8
2,Cc1ccc2nc(C3CCN(C(=O)NCc4ccccc4)CC3)[nH]c2c1,-30
3,CSc1ccc(/C=C(/NC(=O)c2ccccc2)C(=O)NCCN2CCOCC2)cc1,-44.8
4,O=C(NCCCc1ccccc1)c1cc([N+](=O)[O-])ccc1Cl,-12.3
5,C=CCn1cc(/C=N\NC(=O)c2cc3c(ccc4ccccc43)o2)c2ccccc21,-4.85
6,O=C(c1cccc(-c2ccccc2F)c1)N1CC[C@@H](N2CCC(O)CC2)[C@H](O)C1,-17.7
7,CC(C)(C)c1ccc(N2C(=N)SCC2=O)cc1,-0.538
8,O=C(CN1C(=O)CSc2ccccc21)NC1CCCC1,0.766
9,N#C/C(=C\c1ccc(C#N)cc1)C(=O)c1ccccc1,10.7
10,O=C(N/N=C/c1cccc([N+](=O)[O-])c1O)C(O)(c1ccccc1)c1ccccc1,8.16
11,O=C(/C=C/c1ccco1)NCC1(c2ccccc2)CCCC1,-4.49
12,O=C(NCCc1ccc(OC(F)F)cc1)C1CC(=O)N(c2ccc3c(c2)OCCO3)C1 (stereo not drawn),-47.6
13,CC(C)=CCN1CCN(Cc2cn[nH]c2C2CCCCC2)CC1CCO (stereo not drawn),0.0652
14,OC1CCC(Nc2ncnc3sccc23)CC1 (stereo not drawn),13.2
15,Cn1c(CN2CCCCC2)nc2cc(NC(=O)c3ccc(Cl)cc3)ccc21,-59.8
16,OC(CNC1CCCCC1)c1ccccc1 (stereo not drawn),12.1
17,COc1ccc(S(=O)(=O)N2CCC(C(=O)NCc3ccco3)CC2)cc1,-25.4
18,COc1ccccc1OCC(O)CN1CCN(CC(=O)Nc2c(C)cccc2C)CC1 (stereo not drawn),-18.6
19,CCCCCc1ccc(OCCCC[n+]2ccccc2)c(CCCCC)c1.[Cl-],-66.4
20,COCCCNC(=O)CCc1c(C)nc2c(-c3ccc(F)cc3)c(C)nn2c1C,-38.5
21,COc1ccc(CCNCC(O)COc2cccc(C(C)=O)c2)cc1OC.O=C(O)C(=O)O (stereo not drawn),-0.028

row,SMILES,"hERG current change (%, negative = inhibition) at 10uM [%]"
1,C1CCc2nc3c(nc2C1)CCCC3,-10.7
2,CN1CCN(c2nc(-c3ccc(Cl)s3)cs2)CC1,-3.91
3,COc1ccc(NC(=O)/C(=C\c2ccccc2)NC(=O)c2ccco2)cc1,0.0276
4,c1ccc(-c2cnc(CSc3ncnc4sccc34)o2)cc1,7.1
5,COc1ccc(N2CCN(C(=O)c3ccc(CS(=O)Cc4ccc(Cl)cc4)o3)CC2)cc1 (stereo not drawn),-50.1
6,CC(=O)c1cccc(CN2CCCC(CCC(=O)NCc3ccc(C)o3)C2)c1 (stereo not drawn),-16.2
7,Cc1c(CCOC(=O)C2C3CC4CC(C3)CC2C4)sc[n+]1CC(=O)c1ccc(Br)cc1.[Br-] (stereo not drawn),-31.4
8,CCOC(=O)c1cc(-c2ccccc2)n(CCC(=O)N2CCN(c3ccc(OC)cc3)CC2)c1C,-25.5
9,Cc1nnc(-c2ccc(Cl)cc2)nc1NCCN(C)C,-38.9
10,CC(=O)Nc1sc(NC(=O)c2ccccc2)nc1-c1cccs1,0.00438
11,CCOc1ccccc1C(C(=O)NCCOC)N(CCOC)C(=O)Cn1nnc2ccccc21 (stereo not drawn),18.5
12,COc1cc2cc(C(C)(C)O)oc(=O)c2cc1OC,13
13,CN(C)CCNC(C(=O)Nc1cc(Cl)cc(Cl)c1)c1ccccc1 (stereo not drawn),-45.6
14,CCOC(=O)C1CCCN(C(=O)/C=C/c2ccccc2[N+](=O)[O-])C1 (stereo not drawn),-12.6
15,Cc1nn(-c2ccccc2)c(Oc2ccccc2)c1C=O,-6.92
16,CN(C)S(=O)(=O)N1CCN(CC(O)COc2ccc(C(=O)c3ccccc3)cc2)CC1 (stereo not drawn),-70.2
17,COc1ccccc1N1CCN(CCCCOc2cccc3ccccc23)CC1.Cl,-32.8
18,COc1cc(OC)cc(C(=O)NNC(=O)c2cc(S(=O)(=O)N3CCOCC3)ccc2F)c1,-1.89
19,CN(Cc1ccc(OC(F)F)cc1)C(=O)c1ccc2c(=O)n3c(nc2c1)CCC3,-33.3
20,Cc1ccccc1OCC(O)CN1CCN(C)CC1.Cl (stereo not drawn),-0.704
21,Cc1ccc2c(C(=O)CN3CCN(C4CCCCC4)CC3)c(C)[nH]c2c1,-55.1
